From PubChem BioAssay AID1159580 (chemical genetic matrix, 2015)
Screen size: about 5,500 compounds; about 2,000 (36%) were called active. Another 18% or so got no clear call; they are omitted. Rule as the data show it: active = normalized growth mostly below about 0.91 (no sharp cut-off); inconclusive = no clear call, values can overlap the other calls; inactive = mostly above about 0.92. This is one part of the list.

Assay: chemical genetic growth profiling, strain panel (AID 1159580);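 also: tested at 20 µM; growth read once vehicle control cultures reached saturation at 30 °C; 1 = growth at the plate median or of vehicle wells; lower values mean less growth of the strain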
Conditions: growth OD

Measured: normalized growth

CNC(=O)Oc1cccc2c1OC(C)(C)C2
inactive: S. cerevisiae deletion strains, locus YAL013W, strain DEP1, stronger effect = lower value 1.01 | S. cerevisiae deletion strains, locus YBR021W, strain FUR4, stronger effect = lower value 0.994 | S. cerevisiae deletion strains, locus YBR229C, strain ROT2, stronger effect = lower value 1 | S. cerevisiae deletion strains, locus YCL029C, strain bik1, stronger effect = lower value 1 | S. cerevisiae deletion strains, locus YDL035C, strain GPR1, stronger effect = lower value 1.01 | S. cerevisiae deletion strains, locus YDL074C, strain BRE1, stronger effect = lower value 1.03 | S. cerevisiae deletion strains, locus YDL101C, strain DUN1, stronger effect = lower value 1.02 | S. cerevisiae deletion strains, locus YDL134C, strain PPH21, stronger effect = lower value 0.997 | S. cerevisiae deletion strains, locus YDL185W, strain tfp1, stronger effect = lower value 0.978 | S. cerevisiae deletion strains, locus YDL192W, strain arf1, stronger effect = lower value 1 | S. cerevisiae deletion strains, locus YDR101C, strain arx1, stronger effect = lower value 0.992 | S. cerevisiae deletion strains, locus YDR150W, strain NUM1, stronger effect = lower value 1.01 | S. cerevisiae deletion strains, locus YDR162C, strain NBP2, stronger effect = lower value 1.01 | S. cerevisiae deletion strains, locus YDR318W, strain mcm21, stronger effect = lower value 0.995 | S. cerevisiae deletion strains, locus YDR388W, stronger effect = lower value 0.996 | S. cerevisiae deletion strains, locus YDR502C, strain sam2, stronger effect = lower value 1 | S. cerevisiae deletion strains, locus YEL061C, strain CIN8, stronger effect = lower value 1 | S. cerevisiae deletion strains, locus YER110C, stronger effect = lower value 0.993 | S. cerevisiae deletion strains, locus YER155C, strain BEM2, stronger effect = lower value 1.02 | S. cerevisiae deletion strains, locus YER167W, strain BCK2, stronger effect = lower value 1.02 | S. cerevisiae deletion strains, locus YGL078C, strain dbp3, stronger effect = lower value 0.979 | S. cerevisiae deletion strains, locus YGL086W, strain mad1, stronger effect = lower value 0.995 | S. cerevisiae deletion strains, locus YGL248W, strain PDE1, stronger effect = lower value 1.01 | S. cerevisiae deletion strains, locus YGR078C, strain PAC10, stronger effect = lower value 1.01 | S. cerevisiae deletion strains, locus YGR135W, strain pre9, stronger effect = lower value 1 | S. cerevisiae deletion strains, locus YGR229C, strain SMI1, stronger effect = lower value 1.02 | S. cerevisiae deletion strains, locus YGR252W, strain gcn5, stronger effect = lower value 0.99 | S. cerevisiae deletion strains, locus YHR030C, strain SLT2, stronger effect = lower value 1.01 | S. cerevisiae deletion strains, locus YHR079C, strain IRE1 (second series), stronger effect = lower value 0.996 | S. cerevisiae deletion strains, locus YHR094C, strain hxt1, stronger effect = lower value 0.994 | S. cerevisiae deletion strains, locus YHR129C, strain ARP1, stronger effect = lower value 1.01 | S. cerevisiae deletion strains, locus YHR200W, strain rpn10, stronger effect = lower value 1 | S. cerevisiae deletion strains, locus YIL066C, strain RNR3, stronger effect = lower value 1.01 | S. cerevisiae deletion strains, locus YIL073C, strain SPO22, stronger effect = lower value 1.04 | S. cerevisiae deletion strains, locus YIL125W, strain kgd1, stronger effect = lower value 0.987 | S. cerevisiae deletion strains, locus YIR030C, strain dcg1, stronger effect = lower value 0.996 | S. cerevisiae deletion strains, locus YJL095W, strain BCK1, stronger effect = lower value 1 | S. cerevisiae deletion strains, locus YJL134W, strain LCB3, stronger effect = lower value 1 | S. cerevisiae deletion strains, locus YJL168C, strain set2, stronger effect = lower value 0.997 | S. cerevisiae deletion strains, locus YJL187C, strain SWE1 (second series), stronger effect = lower value 1.01 | S. cerevisiae deletion strains, locus YJR043C, strain POL32, stronger effect = lower value 1.01 | S. cerevisiae deletion strains, locus YJR075W, strain HOC1, stronger effect = lower value 1.01 | S. cerevisiae deletion strains, locus YKL009W, strain mrt4, stronger effect = lower value 1.01 | S. cerevisiae deletion strains, locus YKL068W, stronger effect = lower value 0.987 | S. cerevisiae deletion strains, locus YKL085W, strain MDH1 (second series), stronger effect = lower value 0.978 | S. cerevisiae deletion strains, locus YKL085W, strain MDH1, stronger effect = lower value 0.978 | S. cerevisiae deletion strains, locus YKL190W, strain CNB1, stronger effect = lower value 1.02 | S. cerevisiae deletion strains, locus YKR001C, strain vps1, stronger effect = lower value 0.999 | S. cerevisiae deletion strains, locus YLR039C, strain RIC1, stronger effect = lower value 1.04 | S. cerevisiae deletion strains, locus YLR058C, strain SHM2, stronger effect = lower value 1.01 | S. cerevisiae deletion strains, locus YLR102C, strain apc9, stronger effect = lower value 1 | S. cerevisiae deletion strains, locus YLR262C, strain YPT6, stronger effect = lower value 1.06 | S. cerevisiae deletion strains, locus YLR268W, strain sec22, stronger effect = lower value 1.01 | S. cerevisiae deletion strains, locus YLR330W, strain CHS5, stronger effect = lower value 1 | S. cerevisiae deletion strains, locus YLR342W, strain FKS1 (second series), stronger effect = lower value 1.02 | S. cerevisiae deletion strains, locus YLR371W, strain rom2, stronger effect = lower value 0.993 | S. cerevisiae deletion strains, locus YLR418C, strain cdc73, stronger effect = lower value 0.973 | S. cerevisiae deletion strains, locus YML016C, strain PPZ1, stronger effect = lower value 1 | S. cerevisiae deletion strains, locus YML032C, strain rad52, stronger effect = lower value 1 | S. cerevisiae deletion strains, locus YML124C, strain tub3, stronger effect = lower value 0.999 | S. cerevisiae deletion strains, locus YMR078C, strain ctf18, stronger effect = lower value 0.988 | S. cerevisiae deletion strains, locus YMR223W, strain ubp8, stronger effect = lower value 0.992 | S. cerevisiae deletion strains, locus YMR263W, strain SAP30, stronger effect = lower value 0.992 | S. cerevisiae deletion strains, locus YMR307W, strain GAS1, stronger effect = lower value 1.02 | S. cerevisiae deletion strains, locus YNL067W, strain RPL9B, stronger effect = lower value 1.02 | S. cerevisiae deletion strains, locus YNL128W, strain TEP1, stronger effect = lower value 1.02 | S. cerevisiae deletion strains, locus YNL153C, strain GIM3, stronger effect = lower value 1.01 | S. cerevisiae deletion strains, locus YNL233W, strain BNI4, stronger effect = lower value 1.02 | S. cerevisiae deletion strains, locus YNL250W, strain rad50, stronger effect = lower value 0.967 | S. cerevisiae deletion strains, locus YNL271C, strain bni1, stronger effect = lower value 0.977 | S. cerevisiae deletion strains, locus YNL298W, strain CLA4, stronger effect = lower value 0.986 | S. cerevisiae deletion strains, locus YNL307C, strain MCK1, stronger effect = lower value 0.995 | S. cerevisiae deletion strains, locus YNL322C, strain KRE1, stronger effect = lower value 1.01 | S. cerevisiae deletion strains, locus YNR052C, strain pop2, stronger effect = lower value 1 | S. cerevisiae deletion strains, locus YOL006C, strain TOP1, stronger effect = lower value 1.01 | S. cerevisiae deletion strains, locus YOL012C, strain htz1 0.992 | S. cerevisiae deletion strains, locus YOL147C, strain pex11, stronger effect = lower value 0.996 | S. cerevisiae deletion strains, locus YOR061W, strain CKA2, stronger effect = lower value 1 | S. cerevisiae deletion strains, locus YOR069W, strain VPS5, stronger effect = lower value 1.01 | S. cerevisiae deletion strains, locus YOR136W, strain idh2, stronger effect = lower value 0.993 | S. cerevisiae deletion strains, locus YOR144C, strain elg1, stronger effect = lower value 1 | S. cerevisiae deletion strains, locus YOR184W, strain ser1, stronger effect = lower value 1.01 | S. cerevisiae deletion strains, locus YOR316C, strain cot1, stronger effect = lower value 0.996 | S. cerevisiae deletion strains, locus YPL055C, strain LGE1, stronger effect = lower value 1.03 | S. cerevisiae deletion strains, locus YPL241C, strain CIN2, stronger effect = lower value 1 | S. cerevisiae deletion strains, locus YPR119W, strain clb2, stronger effect = lower value 0.993 | S. cerevisiae deletion strains, locus YPR141C, strain kar3, stronger effect = lower value 0.973 | S. cerevisiae deletion strains, locus YPR163C, strain tif3, stronger effect = lower value 0.987 | S. cerevisiae deletion strains, locus YPR167C, strain met16, stronger effect = lower value 0.999 | S. cerevisiae deletion strains, strain wtn01, stronger effect = lower value 0.994 | S. cerevisiae strains, strain wild type, stronger effect = lower value 1.01
